Source: PubChem
In the library only some 2.6% were active in any assay of this set; here they are far more common.
PAFAH2 inh: PAFAH2 enzyme inhibitors, primary screen, biochemical, fluorescence polarization, human; inhibition, % at 3.39 µM; AID 492956, 2010; 0.99% of 340,000 active; recombinant PAFAH2, FP-rhodamine activity probe;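 active means inhibition above the mean over all tested compounds plus 3 SD, cut at about 30% in these data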;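 further: inhibitors block probe labeling of enzyme so polarization drops; 0% = enzyme with DMSO and 100% = wells lacking PAFAH2 protein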
pPAFAH FP inh: pPAFAH enzyme inhibitors, primary screen, biochemical, fluorescence polarization, human | recombinant pPAFAH, FP-rhodamine probe fluorescence polarization | inhibition, % at 3.39 µM | 1.5% of 330,000 active;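 active means inhibition above the mean inhibition across the screen plus 3 SD, cut at about 25% in these data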;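 further: inhibitors block binding of the rhodamine activity-based probe so polarization drops; 0% = enzyme with DMSO and 100% = wells lacking pPAFAH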
PKA-R2B act: activators of PKA-R2B holoenzyme, primary screen, biochemical, fluorescence polarization, Cy5-IP20, human | cAMP-dependent protein kinase catalytic subunit beta (Homo sapiens) + cAMP-dependent … | PKA-R2B holoenzyme dissociation; R2B truncated from residue 108, S112A mutant; 0% DMSO only, 100% 113 µM cGMP | activation, % at 11.4 µM | 0.079% of 340,000 active | AID 504700, 2011;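 active means activation above a cutoff set at the mean over all compounds plus 3 SD, cut at about 18% in these data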;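 further: higher means more holoenzyme dissociation and a rise in polarization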
PAFAH1B2 FP inh: PAFAH1B2 enzyme inhibitors, primary screen, biochemical, fluorescence polarization, human | 1.2% of 340,000 active | recombinant PAFAH1B2, FP-rhodamine activity probe | Platelet-activating factor acetylhydrolase IB subunit alpha2 (Homo sapiens), P68402 | inhibition, % at 3.39 µM;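 active means inhibition above the mean of all tested compounds plus 3 SD, cut at about 24% in these data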;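 further: 0% = enzyme with DMSO and 100% = wells lacking PAFAH1B2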
Target sequence (P68402 whole entry, looked up): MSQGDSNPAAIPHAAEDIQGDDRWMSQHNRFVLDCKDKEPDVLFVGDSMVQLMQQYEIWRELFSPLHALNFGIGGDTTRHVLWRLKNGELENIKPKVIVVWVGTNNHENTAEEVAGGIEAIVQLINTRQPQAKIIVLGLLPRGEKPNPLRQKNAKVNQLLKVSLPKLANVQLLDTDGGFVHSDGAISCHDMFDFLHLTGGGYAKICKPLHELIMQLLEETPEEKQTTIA
PKA-R1A activ: activators of PKA-R1A holoenzyme, primary screen, biochemical, fluorescence polarization, Cy5-IP20, bovine R1A, mouse PKAc; AID 504707, 2011; 0.083% of 340,000 active; cAMP-dependent protein kinase type I-alpha regulatory subunit (Bos taurus) + …; PKA-R1A dissociation; scaled: DMSO 0%, 113 µM cGMP 100%; activation, % at 11.4 µM;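 active means percent activation above the mean of all tested compounds plus 3 SD, cut at about 19% in these data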;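 further: higher means more PKAc released from R1A so a rise in polarization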
PAFAH1B3 FP inh: PAFAH1B3 enzyme inhibitors, primary screen, biochemical, fluorescence polarization, human. recombinant PAFAH1B3, FP-rhodamine probe. 0.28% of 340,000 active. inhibition, % at 3.39 µM. Platelet-activating factor acetylhydrolase IB subunit alpha1 (Homo sapiens), Q15102;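 active means inhibition above the screen-wide average of all tested compounds plus 3 SD, cut at about 25% in these data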;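 further: 0% = enzyme with DMSO only and 100% = wells lacking PAFAH1B3 protein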
Target sequence (Q15102 whole entry, looked up): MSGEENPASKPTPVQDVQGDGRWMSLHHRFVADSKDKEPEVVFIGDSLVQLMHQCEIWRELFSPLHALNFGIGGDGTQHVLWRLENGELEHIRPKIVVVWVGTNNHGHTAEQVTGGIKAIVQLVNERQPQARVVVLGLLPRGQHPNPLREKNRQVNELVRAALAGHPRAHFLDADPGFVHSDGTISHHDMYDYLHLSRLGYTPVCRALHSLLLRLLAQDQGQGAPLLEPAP
PAFAH2 FP conf: PAFAH2 enzyme inhibitors, confirmation, biochemical, fluorescence polarization, human; shares compounds with PAFAH2 inh; recombinant PAFAH2, FP-rhodamine activity probe; inhibition, % at 3.39 µM; 65% of 2,300 active;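 active means mean inhibition over three repeats above a set limit taken from the earlier primary screen, cut at about 30% in these data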;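 further: inhibitor blocks binding of rhodamine activity probe so polarization falls; 0% = enzyme with DMSO and 100% = wells lacking PAFAH2 protein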
An asterisk follows results filed as active.

How did Nc1nnc(SCC(=O)Nc2cc(F)ccc2F)s1 do in these assays?
PAFAH2 inh: -8.0; pPAFAH FP inh: -0.2; PKA-R2B act: 0.3; PAFAH1B2 FP inh: 3.0; PKA-R1A activ: -3.7; PAFAH1B3 FP inh: 5.6

How did O=C(COC(=O)c1c2c(nc3ccccc13)/C(=C/c1ccco1)CC2)NC1CCCC1 do in these assays?
PAFAH2 inh: 35.9*; PKA-R2B act: -1.2; PAFAH1B2 FP inh: 3.9; PKA-R1A activ: 4.1; PAFAH1B3 FP inh: 18.0; PAFAH2 FP conf: 7.4

What do the screens show for `CC(C)=CC(=O)OCC(=O)Nc1ccc(F)cc1Cl`?
PAFAH2 inh: 47.2*; pPAFAH FP inh: 7.1; PKA-R2B act: 10.4; PAFAH1B2 FP inh: 0.1; PKA-R1A activ: 0.6; PAFAH1B3 FP inh: 8.0; PAFAH2 FP conf: 41.1*

How did COc1cc(/C=C/C(=O)OCC(=O)N2CCC(C)CC2)ccc1O do in these assays?
PAFAH2 inh: 56.4*; pPAFAH FP inh: 4.9; PKA-R2B act: -7.0; PAFAH1B2 FP inh: 3.2; PKA-R1A activ: -19.1; PAFAH1B3 FP inh: 1.0; PAFAH2 FP conf: 45.1*

How did Cc1c(Cl)cccc1N=Cc1ccc([N+](=O)[O-])s1 do in these assays?
PAFAH2 inh: 71.1*; pPAFAH FP inh: 11.0; PKA-R2B act: 7.9; PAFAH1B2 FP inh: 13.2; PKA-R1A activ: -6.8; PAFAH1B3 FP inh: 13.5; PAFAH2 FP conf: 8.3

Results for CCc1cc(C(=O)NN2C(=O)NC3(CCCCC3)C2=O)sc1C ?
PAFAH2 inh: 2.0; pPAFAH FP inh: 1.6; PKA-R2B act: 1.9; PAFAH1B2 FP inh: 0.9; PKA-R1A activ: -10.9; PAFAH1B3 FP inh: 0.6

What do the screens show for `O=C(COC(=O)c1ccc2c(c1)OCO2)Nc1ccccc1OC(F)F`?
PAFAH2 inh: 47.4*; pPAFAH FP inh: 12.1; PKA-R2B act: -4.6; PAFAH1B2 FP inh: 2.6; PKA-R1A activ: -8.1; PAFAH1B3 FP inh: 4.8; PAFAH2 FP conf: 46.3*

Results for O=c1oc(-c2ccccc2Br)nc2ccccc12 ?
PAFAH2 inh: 55.5*; pPAFAH FP inh: -0.5; PKA-R2B act: 10.1; PAFAH1B2 FP inh: -1.0; PKA-R1A activ: -0.8; PAFAH1B3 FP inh: 0.5; PAFAH2 FP conf: 30.7*

How did CC1=C(C(=O)Nc2ccccc2C(=O)N2CCN(c3ccccc3)CC2)SCCO1 do in these assays?
PKA-R2B act: 6.0; PKA-R1A activ: -7.5

What do the screens show for `COc1ccc2nc(C)cc(SCC(=O)N/N=C/c3cccc4ccccc34)c2c1`?
PAFAH2 inh: -8.1; pPAFAH FP inh: -1.8; PKA-R2B act: 2.0; PAFAH1B2 FP inh: -0.7; PKA-R1A activ: 2.1; PAFAH1B3 FP inh: -20.4

What do the screens show for `O=C(CSc1cccc[n+]1[O-])c1ccccc1Br`?
PAFAH2 inh: 39.3*; pPAFAH FP inh: 0.0; PKA-R2B act: 0.3; PAFAH1B2 FP inh: 3.5; PKA-R1A activ: -11.6; PAFAH1B3 FP inh: 2.1; PAFAH2 FP conf: 38.7*

How did COc1ccc([N+](=O)[O-])cc1NC(=O)COC(=O)C=C(C)C do in these assays?
PAFAH2 inh: -32.1; pPAFAH FP inh: 2.2; PKA-R2B act: 0.4; PAFAH1B2 FP inh: -6.6; PKA-R1A activ: -0.9; PAFAH1B3 FP inh: 3.8

Results for CCC(=O)Nc1nc(C)c(-c2csc(Nc3ccc(C(=O)O)cc3)n2)s1 ?
PAFAH2 inh: 0.9; PKA-R2B act: 0.9; PAFAH1B2 FP inh: 7.6; PKA-R1A activ: -8.9; PAFAH1B3 FP inh: 4.6

Results for COc1cccc(C(=O)OCn2nnc3ccccc3c2=O)c1OC ?
PAFAH2 inh: 50.3*; pPAFAH FP inh: 9.5; PKA-R2B act: -3.8; PAFAH1B2 FP inh: 0.2; PKA-R1A activ: -11.9; PAFAH1B3 FP inh: -3.0; PAFAH2 FP conf: 45.4*

Results for COc1cccc([C@@H]2CC=C(C(=O)O)[C@H](c3ccccc3F)N2S(=O)(=O)c2ccc(C)cc2)c1 ?
PAFAH2 inh: -8.8; pPAFAH FP inh: 0.9; PKA-R2B act: -1.4; PAFAH1B2 FP inh: 8.7; PKA-R1A activ: -11.3; PAFAH1B3 FP inh: 16.9

How did Nc1cc(Cl)ccc1C(=O)OCC(=O)NC1CCCCC1 do in these assays?
PAFAH2 inh: 32.6*; pPAFAH FP inh: -2.5; PKA-R2B act: -12.5; PAFAH1B2 FP inh: -1.5; PKA-R1A activ: -2.7; PAFAH1B3 FP inh: 9.0; PAFAH2 FP conf: 30.8*

Results for COc1ccccc1-n1nnnc1SCC(=O)N(C)C1CCS(=O)(=O)C1 (configuration not stated) ?
PAFAH2 inh: -2.5; pPAFAH FP inh: -4.9; PKA-R2B act: -13.6; PAFAH1B2 FP inh: 2.1; PKA-R1A activ: 3.6; PAFAH1B3 FP inh: 2.7

How did COc1ccc(C(=O)OCC(=O)NCc2cccs2)c(OC)c1OC do in these assays?
PAFAH2 inh: 71.8*; pPAFAH FP inh: 6.0; PKA-R2B act: 0.1; PAFAH1B2 FP inh: 6.8; PKA-R1A activ: 7.1; PAFAH1B3 FP inh: 12.8; PAFAH2 FP conf: 64.7*

How did COc1ccccc1C(=O)NCCC(=O)NCC(c1ccco1)N1CCCC1 (configuration not stated) do in these assays?
PAFAH2 inh: 8.1; pPAFAH FP inh: 1.0; PKA-R2B act: -5.0; PAFAH1B2 FP inh: -0.1; PKA-R1A activ: -6.8; PAFAH1B3 FP inh: 2.0

How did O=C(OCC(=O)c1ccc(Cl)s1)c1ccc(CO)cc1 do in these assays?
PAFAH2 inh: 60.8*; pPAFAH FP inh: -1.2; PKA-R2B act: 1.6; PAFAH1B2 FP inh: 4.6; PKA-R1A activ: 3.4; PAFAH1B3 FP inh: 5.0; PAFAH2 FP conf: 51.0*

How did O=C(NCCCO)C(=O)Nc1cc2c3c(c1)CCN3C(=O)CC2 do in these assays?
PAFAH2 inh: 1.5; pPAFAH FP inh: 4.5; PKA-R2B act: 2.4; PAFAH1B2 FP inh: 2.2; PKA-R1A activ: -8.1; PAFAH1B3 FP inh: -0.1

Results for CCCNC(=O)COC(=O)c1ccc(Cl)c(S(=O)(=O)N2CCCC2)c1 ?
PAFAH2 inh: 34.1*; pPAFAH FP inh: 9.1; PKA-R2B act: -12.1; PAFAH1B2 FP inh: 0.6; PKA-R1A activ: 0.7; PAFAH1B3 FP inh: -0.7; PAFAH2 FP conf: 15.8
